Screening results: PubChem BioAssay, The Scripps Research Institute Molecular Screening Center
rCAG binder: binders of r(CAG) RNA repeats, primary screen, biochemical, fluorescence; r(CAG) RNA repeat, TO-PRO-1 dye displacement fluorescence; inhibition, % at 3 µM; 370,000 tested, 1.3% active; AID 651821, 2012;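 active = inhibition above the plate cutoff, the mean of all test compounds on that plate plus 3 SD, cut at about 35% in these data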;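 also: 0% = DMSO alone and 100% = 100 µM mitoxantrone as full dye displacement; higher means more dye released from RNA so lower well fluorescence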
PAFAH1B2 FP inh: PAFAH1B2 enzyme inhibitors, primary screen, biochemical, fluorescence polarization, human. 340,000 tested, 1.2% active. recombinant PAFAH1B2, FP-rhodamine activity probe. inhibition, % at 3.39 µM;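 active = inhibition above the mean of all tested compounds plus 3 SD, cut at about 24% in these data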;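 also: 0% = enzyme with DMSO and 100% = wells lacking PAFAH1B2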
Target sequence (P68402 whole entry, looked up): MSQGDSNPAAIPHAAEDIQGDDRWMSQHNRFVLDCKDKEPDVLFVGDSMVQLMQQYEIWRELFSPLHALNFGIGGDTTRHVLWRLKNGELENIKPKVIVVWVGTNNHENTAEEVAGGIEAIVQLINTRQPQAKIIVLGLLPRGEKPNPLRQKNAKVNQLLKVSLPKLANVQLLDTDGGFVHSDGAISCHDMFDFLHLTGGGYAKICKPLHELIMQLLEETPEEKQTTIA
PAFAH2 inh: PAFAH2 enzyme inhibitors, primary screen, biochemical, fluorescence polarization, human; inhibition, % at 3.39 µM; Platelet-activating factor acetylhydrolase 2, cytoplasmic (Homo sapiens), Q99487; 340,000 tested, 0.99% active; recombinant PAFAH2, FP-rhodamine activity probe;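 active = inhibition above the mean over all tested compounds plus 3 SD, cut at about 30% in these data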;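 also: inhibitors block probe labeling of enzyme so polarization drops; 0% = enzyme with DMSO and 100% = wells lacking PAFAH2 protein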
ZTA counter: ZTA (EBV) inhibition in EBNA-1 counter-screen; P03206; ZTA-DNA binding, fluorescence polarization; inhibition, % at 11 µM; 320,000 tested, 0.15% active; AID 2234; in the data active = inhibition above about 33%
PAFAH1B3 FP inh: PAFAH1B3 enzyme inhibitors, primary screen, biochemical, fluorescence polarization, human. 340,000 tested, 0.28% active. AID 492972, 2010. inhibition, % at 3.39 µM. recombinant PAFAH1B3, FP-rhodamine probe;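 active = inhibition above the screen-wide average of all tested compounds plus 3 SD, cut at about 25% in these data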;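 also: 0% = enzyme with DMSO only and 100% = wells lacking PAFAH1B3 protein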
Target sequence (Q15102 whole entry, looked up): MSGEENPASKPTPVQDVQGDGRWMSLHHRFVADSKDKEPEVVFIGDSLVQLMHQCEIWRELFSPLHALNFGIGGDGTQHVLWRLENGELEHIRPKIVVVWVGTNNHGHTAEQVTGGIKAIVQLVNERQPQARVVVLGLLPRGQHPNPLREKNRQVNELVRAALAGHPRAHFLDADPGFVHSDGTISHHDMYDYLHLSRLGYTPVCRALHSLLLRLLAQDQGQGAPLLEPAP
EBNA-1 inhibitor: EBNA-1 DNA-binding inhibitors, primary screen, biochemical, fluorescence polarization | inhibition, % at 14.8 µM | 300,000 tested, 0.34% active | AID 1950, 2009; in the data active = inhibition above about 28%
Starred values were filed as active, the others as inactive. This is a sample that favours compounds with a hit; in the whole collection about 2.9% have one here.

How did COc1cccc(N2C(=O)/C(=C/c3ccc(C)o3)C(=O)NC2=S)c1 do in these assays?
rCAG binder: 32; PAFAH1B2 FP inh: 1; PAFAH2 inh: 16; ZTA counter: -8; PAFAH1B3 FP inh: 0; EBNA-1 inhibitor: -6

How did c1ccc(-c2ccc3c(c2)CNCc2cnnn2-3)cc1 do in these assays?
rCAG binder: 1

What do the screens show for `ClC(Cl)=C(c1ccc(Cl)cc1)c1ccc(Cl)cc1`?
rCAG binder: 4; PAFAH1B2 FP inh: 25*; PAFAH2 inh: 2; ZTA counter: -7; PAFAH1B3 FP inh: -1; EBNA-1 inhibitor: 2

How did CC1CCC(C)(NS(=O)(=O)OCC(Cl)(Cl)Cl)CC1 (centres undefined) do in these assays?
rCAG binder: -5; PAFAH1B2 FP inh: 45*; PAFAH2 inh: 9; ZTA counter: 5; PAFAH1B3 FP inh: 7; EBNA-1 inhibitor: 9

Results for O=C1CC(=O)N(Cc2ccccc2)C(=O)N1 ?
rCAG binder: 4; PAFAH1B2 FP inh: 6; PAFAH2 inh: 2; PAFAH1B3 FP inh: 11

How did Cc1cc(C)cc(N2C(=O)NC(=O)/C(=C\c3cccn3-c3ccc(Cl)cc3)C2=O)c1 do in these assays?
rCAG binder: 8; PAFAH1B2 FP inh: 43*; PAFAH2 inh: 39*; ZTA counter: 7; PAFAH1B3 FP inh: -2; EBNA-1 inhibitor: -6

What do the screens show for `N#CC1c2ccccc2-n2nncc2CN1C(=O)c1cccnc1` (centres undefined)?
rCAG binder: 2

How did O=c1[nH]c(=S)n(Cc2ccc(F)cc2)c(O)c1C=NCC1CCCO1 (centres undefined) do in these assays?
rCAG binder: -2; PAFAH1B2 FP inh: 34*; PAFAH2 inh: 3; ZTA counter: -4; PAFAH1B3 FP inh: 1; EBNA-1 inhibitor: -1

What do the screens show for `CC1CC(OP(O)(=S)c2ccc(N(C)C)cc2NC(=O)c2cccs2)CC(C)(C)C1` (centres undefined)?
rCAG binder: 22; PAFAH1B2 FP inh: 40*; PAFAH2 inh: 18; ZTA counter: 7; PAFAH1B3 FP inh: 10; EBNA-1 inhibitor: -6

Results for O=c1[nH]c(=S)n(Cc2ccc(F)cc2)c(O)c1C=NCc1cccnc1 ?
rCAG binder: -3; PAFAH1B2 FP inh: 28*; PAFAH2 inh: 0; ZTA counter: 14; PAFAH1B3 FP inh: -5; EBNA-1 inhibitor: 8

What do the screens show for `O=C1NC(=O)N(Cc2ccco2)C(=O)/C1=C/c1ccc(-c2cccc([N+](=O)[O-])c2)o1`?
PAFAH1B2 FP inh: 4; PAFAH2 inh: 37*; ZTA counter: -13; PAFAH1B3 FP inh: 6; EBNA-1 inhibitor: -7

How did CC[n+]1c(/C=C/C=C/c2ccc(N(C)C)cc2)sc2ccccc21 do in these assays?
rCAG binder: 18; PAFAH1B2 FP inh: -25; PAFAH2 inh: -71; ZTA counter: 164*; PAFAH1B3 FP inh: -33; EBNA-1 inhibitor: 105*

Results for O=c1[nH]c(=S)n(Cc2ccc(F)cc2)c(O)c1/C=N/N1CCCCC1 ?
rCAG binder: 3; PAFAH1B2 FP inh: 32*; PAFAH2 inh: 2; ZTA counter: -19; PAFAH1B3 FP inh: -7; EBNA-1 inhibitor: 13

Results for CC12Cc3cn[nH]c3C=C1CCC1C2CCC2(C)C1CCC2(C)O (centres undefined) ?
rCAG binder: 4; PAFAH1B2 FP inh: 4; PAFAH2 inh: -8; PAFAH1B3 FP inh: 5

What do the screens show for `NP(=O)(OCC(F)(F)F)Oc1cccc2ccccc12` (centres undefined)?
rCAG binder: 0; PAFAH1B2 FP inh: 19; PAFAH2 inh: -1; ZTA counter: -8; PAFAH1B3 FP inh: -3; EBNA-1 inhibitor: 7

What do the screens show for `Cc1ccc2nc(-c3ccc(CN4CCC(n5nnc6ccccc65)CC4)cc3)c(-c3ccccc3)nc2c1`?
rCAG binder: 10

How did Cc1ccc(Cn2ccccc2=N)cc1 do in these assays?
rCAG binder: 2; PAFAH1B2 FP inh: 3; PAFAH2 inh: 1; PAFAH1B3 FP inh: 6

What do the screens show for `COc1ccc(-n2c(O)c(/C=C/C=Nc3ccccc3)c(=O)[nH]c2=O)cc1`?
rCAG binder: -171; PAFAH1B2 FP inh: -11; PAFAH2 inh: -15; ZTA counter: -18; PAFAH1B3 FP inh: -19; EBNA-1 inhibitor: -7

How did NP(=O)(OCC(F)(F)F)Oc1ccc(Cl)cc1 (centres undefined) do in these assays?
rCAG binder: -3; PAFAH1B2 FP inh: -3; PAFAH2 inh: 1; ZTA counter: 0; PAFAH1B3 FP inh: 3; EBNA-1 inhibitor: 6

What do the screens show for `CCc1ccc(N2C(=O)NC(=O)/C(=C/c3cccn3CCOc3ccc(C)cc3)C2=O)cc1`?
rCAG binder: 10; PAFAH1B2 FP inh: 8; PAFAH2 inh: 26; ZTA counter: -3; PAFAH1B3 FP inh: 9; EBNA-1 inhibitor: -5

What do the screens show for `COOCC1(C(=O)OC)C[C@H](c2ccc(OC)cc2)N(Cc2ccccc2OC)[C@@H]1c1ccccc1C` (some centres undefined)?
rCAG binder: 5

Results for NP(=O)(Oc1ccccc1Cl)Oc1ccccc1Cl ?
rCAG binder: -4; PAFAH1B2 FP inh: 24*; PAFAH2 inh: -2; ZTA counter: -1; PAFAH1B3 FP inh: 2; EBNA-1 inhibitor: -13

What do the screens show for `CN(C)c1ccc(/C=C/C=C/c2sc3ccccc3[n+]2C)cc1`?
rCAG binder: 15; PAFAH1B2 FP inh: -12; PAFAH2 inh: -36; ZTA counter: 45*; PAFAH1B3 FP inh: -14; EBNA-1 inhibitor: 32*

How did N#CC1c2ccccc2-n2nncc2CN1C(=O)c1ccc([N+](=O)[O-])o1 (centres undefined) do in these assays?
rCAG binder: 1

What do the screens show for `COc1cc(OC)c(OC)cc1/C=C1/C(=O)NC(=O)N(Cc2ccccc2)C1=O`?
rCAG binder: 5; PAFAH1B2 FP inh: 5; PAFAH2 inh: 1; ZTA counter: 22; PAFAH1B3 FP inh: 15; EBNA-1 inhibitor: 6

Results for CC(C)n1c(O)c(C2c3cc(Cl)ccc3Oc3[nH]c(=O)n(C(C)C)c(=O)c32)c(=O)[nH]c1=O (centres undefined) ?
PAFAH1B2 FP inh: 39*; PAFAH2 inh: -1; PAFAH1B3 FP inh: 3

Results for CCC(C)n1c(O)c(C=NCc2cccnc2)c(=O)[nH]c1=S (centres undefined) ?
rCAG binder: -5; PAFAH1B2 FP inh: 7; PAFAH2 inh: 10; ZTA counter: 22; PAFAH1B3 FP inh: 5; EBNA-1 inhibitor: 2

How did COC(=O)C1=C(c2cccc(OC)c2OC)C[C@@H]2CC[C@H]1N2C(=O)NCc1ccco1 do in these assays?
rCAG binder: -1; PAFAH1B2 FP inh: -6; PAFAH2 inh: -3; ZTA counter: -2; PAFAH1B3 FP inh: -1; EBNA-1 inhibitor: 11

What do the screens show for `NP(=O)(OCCCCc1ccccc1)Oc1ccccc1Cl` (centres undefined)?
rCAG binder: -12; PAFAH1B2 FP inh: 99*; PAFAH2 inh: 31*; ZTA counter: 1; PAFAH1B3 FP inh: 46*; EBNA-1 inhibitor: 16
